SMILES strings stand for the structures. Out of some 310,000 compounds screened, about 14,000 (4.5%) showed an effect of 50% or more. The effect is printed as a negative number. This is one part of a sample in which strong results are shown more often than they occur.
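Further: peak tail current of the secondary pulse compared with the same well before compound.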

The test deals with human ether-à-go-go-related gene (hERG) potassium channel (human, UniProt Q12809). Put plainly: primary screen, population patch clamp on CHO cells stably expressing hERG; higher = less effect of the substance.
Chain of human ether-à-go-go-related gene (hERG) potassium channel (Q12809 whole entry, looked up): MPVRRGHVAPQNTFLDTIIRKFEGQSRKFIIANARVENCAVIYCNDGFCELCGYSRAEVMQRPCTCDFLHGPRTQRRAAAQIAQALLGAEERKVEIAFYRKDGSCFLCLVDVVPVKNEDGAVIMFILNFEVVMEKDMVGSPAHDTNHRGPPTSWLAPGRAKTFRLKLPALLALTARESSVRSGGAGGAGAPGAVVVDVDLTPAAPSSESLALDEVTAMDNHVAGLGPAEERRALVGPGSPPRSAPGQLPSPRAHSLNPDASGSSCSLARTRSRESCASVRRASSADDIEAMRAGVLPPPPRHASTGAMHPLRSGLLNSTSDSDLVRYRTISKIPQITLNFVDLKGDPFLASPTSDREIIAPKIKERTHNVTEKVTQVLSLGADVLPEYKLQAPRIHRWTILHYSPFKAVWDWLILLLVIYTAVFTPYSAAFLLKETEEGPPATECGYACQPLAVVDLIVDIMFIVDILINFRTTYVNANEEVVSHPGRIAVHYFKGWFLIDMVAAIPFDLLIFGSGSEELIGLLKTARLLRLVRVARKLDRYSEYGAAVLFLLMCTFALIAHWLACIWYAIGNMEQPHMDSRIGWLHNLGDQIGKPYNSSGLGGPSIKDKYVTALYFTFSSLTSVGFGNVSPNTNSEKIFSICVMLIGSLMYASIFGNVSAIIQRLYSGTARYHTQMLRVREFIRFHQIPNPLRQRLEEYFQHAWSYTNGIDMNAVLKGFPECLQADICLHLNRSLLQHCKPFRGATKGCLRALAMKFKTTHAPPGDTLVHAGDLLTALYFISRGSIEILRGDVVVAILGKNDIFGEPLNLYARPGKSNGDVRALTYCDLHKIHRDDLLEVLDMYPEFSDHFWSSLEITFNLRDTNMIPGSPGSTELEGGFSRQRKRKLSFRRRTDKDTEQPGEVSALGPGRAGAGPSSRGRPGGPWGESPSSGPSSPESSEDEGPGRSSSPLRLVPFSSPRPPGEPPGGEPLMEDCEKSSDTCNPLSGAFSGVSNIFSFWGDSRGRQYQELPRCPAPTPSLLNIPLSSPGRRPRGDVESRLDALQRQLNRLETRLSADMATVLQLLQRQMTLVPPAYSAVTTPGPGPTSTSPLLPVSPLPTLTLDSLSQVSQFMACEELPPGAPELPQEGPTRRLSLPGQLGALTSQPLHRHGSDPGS
Take `CN(Cc1ccccc1)C(=O)c1oc(=O)c2ccccc2c1-c1ccccc1`: the “hERG current change (%, negative = inhibition) at 10uM” value was -13.1%.
As for `Cc1cccc(Nc2nc(N)nc(CSC(=S)N3CCOCC3)n2)c1`, the figure is -0.689%; as for `CC(=O)c1ccc(N=Nc2c(C)[nH]n(-c3ccccc3)c2=O)cc1`, 8.59%.
Consider `Cc1cc(/C=C(\C#N)C(=O)NC2CCCCCC2)c(C)[nH]1`, for which the “hERG current change (%, negative = inhibition) at 10uM” value amounted to 9.54%.
Take `CC(C)CCN1CCN(Cc2ccc(C#CCCO)cc2)CC1CCO` (stereo not drawn): the “hERG current change (%, negative = inhibition) at 10uM” value amounted to -6.37%.
As to `O=C(CN1C(=O)CSc2ccc(S(=O)(=O)N3CCOCC3)cc21)NCc1cccnc1`, the “hERG current change (%, negative = inhibition) at 10uM” value was 6.4%.
As for `COc1cc2c(cc1OC)C(c1cccs1)N(C(=O)c1ccc(S(=O)(=O)N(C)C)cc1)CC2` (stereo not drawn), the figure is -72.6%.
The same measure for `O=C(CCCc1ccccc1)c1ccc2c(c1)OCCO2`: -5.25%.
As to `Cc1cc(C(=O)N2CCCC(N3CCN(c4ccc(F)cc4)CC3)C2)no1` (stereo not drawn), the “hERG current change (%, negative = inhibition) at 10uM” value is on record as -37.7%.
As to `Cc1ccc(CN2C3CCCC2CC(NC(=O)c2ccc(C)cc2)C3)cc1` (stereo not drawn), the “hERG current change (%, negative = inhibition) at 10uM” value is recorded as -77.7%.
As for `C/C(=N/OC(=O)c1c(F)cccc1F)c1nccs1`, the figure is 3.34%; as for `CCc1ccccc1Nc1cc(C(=O)NCc2ccccn2)c2ccccc2n1`, -57.8%.
As for `COc1ccc(CNc2nc3ccccc3n2C)c(O)c1`, the “hERG current change (%, negative = inhibition) at 10uM” value stood at 1.38%.
`Cc1cc(-c2nnc(CSc3nnc(NC(=O)c4ccc(C(C)(C)C)cc4)s3)o2)ccc1[N+](=O)[O-]`: the “hERG current change (%, negative = inhibition) at 10uM” value was found to be 4.92%.
As for `Cc1c(NP(=O)(C(C)(C)C)C(C)(C)C)c(=O)n(-c2ccccc2)n1C`, the figure is 26.4%.
As for `CCOC(=O)c1c(-c2ccccc2)c2cc(OC)ccc2n1CCCN(C)C.Cl`, the figure is -72.4%.
The same measure for `CC1CN(C(=O)/C=C/c2ccccc2[N+](=O)[O-])CC(C)O1` (stereo not drawn): -4.44%; for `Fc1ccc2nc(N3CCCCC3)sc2c1`: 5.89%; for `CCOC(=O)c1c(C)noc1CP(=O)(c1ccccc1)c1ccccc1`: -6.61%.
`Cc1nnc(CN(C)Cc2cn[nH]c2-c2ccc(-c3ccccc3)cc2)o1`: the “hERG current change (%, negative = inhibition) at 10uM” value is on record as -15.1%.
As for `CCOC(=O)C1CCN(C(=O)CSc2ccccc2)CC1`, the figure is -20.3%; as for `CCn1c(O)c(N=NC(=O)c2cccnc2)c2cc(Br)ccc21`, -2.17%; as for `CCCC1(c2ccccc2)NC(=O)N(CC(=O)Nc2cc(S(=O)(=O)N3CCOCC3)ccc2Cl)C1=O` (stereo not drawn), -22.6%.
For `CCN(Cc1ccccc1)C(=O)CN1C(=O)c2ccccc2S1(=O)=O`, the “hERG current change (%, negative = inhibition) at 10uM” value was -3.97%.

Source of the values: paper PMC4336329 (PLoS ONE, 2015).
